Experimental data: PubChem BioAssay AID624125 (The Scripps Research Institute Molecular Screening Center, 2012)
The campaign covered roughly 360,000 compounds. About 2,600 (0.72%) were called active.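 Rule for the calls: active = inhibition above its plate's cutoff, the mean inhibition of sample wells plus 3 SD (cut at about 27% in these data); inactive = the rest.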 The list comes from a sample in which actives are over-represented; it also holds similar structures and randomly drawn compounds.

Biological target: Muscarinic acetylcholine receptor M4 (Homo sapiens) (UniProt P08173)
Sequence (P08173 whole entry, looked up): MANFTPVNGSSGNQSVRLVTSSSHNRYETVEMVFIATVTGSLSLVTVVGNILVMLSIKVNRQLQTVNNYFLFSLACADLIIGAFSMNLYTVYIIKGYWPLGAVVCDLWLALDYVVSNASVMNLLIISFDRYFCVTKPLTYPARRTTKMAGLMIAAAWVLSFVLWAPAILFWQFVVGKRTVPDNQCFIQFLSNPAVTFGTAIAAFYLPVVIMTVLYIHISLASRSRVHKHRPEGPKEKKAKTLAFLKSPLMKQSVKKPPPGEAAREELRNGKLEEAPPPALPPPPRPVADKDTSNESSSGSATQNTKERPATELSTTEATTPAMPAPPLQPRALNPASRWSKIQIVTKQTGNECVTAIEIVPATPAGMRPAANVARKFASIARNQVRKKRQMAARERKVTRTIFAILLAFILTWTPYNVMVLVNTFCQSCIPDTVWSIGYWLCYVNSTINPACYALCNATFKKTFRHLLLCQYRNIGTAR
Assay: CHRM4 blockers of acetylcholine calcium response – CHO cells, Fluo-8 calcium fluorescence, primary screen (AID 624125);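 note: 0% = acetylcholine EC80 with DMSO and 100% = DMSO without agonist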
Settings: CHO-hM4 cells, ACh EC80, Fluo-8 calcium fluorescence; at 3 µM; hits give high values

Row | SMILES | inhibition
1 | O=c1[nH]c2ccccc2n1C1CCN(C(c2ccccc2)c2nnnn2Cc2ccccc2)CC1 (stereo not given) | 27.1% (active)
2 | O=C(Cc1ccccc1)N1CCN(C2CCCCCC2)CC1 | 0.63% (inactive)
3 | CC1(C)Cc2c(C#N)c(N3CCNCC3)nc(-c3ccco3)c2CS1 | 5.55% (inactive)
4 | CCc1nc2ccccc2c(=O)n1-c1cccc(OC)c1 | -8.12% (inactive)
5 | COC(=O)N(c1ccc(OC)cc1)P1(=S)OCCC(C)O1 (stereo not given) | 1.76% (inactive)
6 | Nc1ccc(C(=O)N/N=C2/CN3CCC2CC3)cc1 | -0.14% (inactive)
7 | Cc1ccc(N(C)C(=O)Oc2cccc3ccc(C)nc23)cc1 | 5.04% (inactive)
8 | C[C@]12CCCCC1=CC(=O)C1C2CC[C@@]2(C)C1C[C@@H](F)[C@@H]2O (stereo not given in full) | -6.29% (inactive)
9 | CC(C)c1c(CN(C)C(C)Cc2ccccc2)n(C)n(-c2ccccc2)c1=O (stereo not given) | 66.1% (active)
10 | CC1CCCN1CCC(C(N)=O)(c1ccccc1)c1ccccc1 (stereo not given) | 99% (active)
11 | O=[N+]([O-])c1cnc2ccc3ccccc3c2c1 | 9.35% (inactive)
12 | COc1cccc(CN2CCCC(C(=O)c3ccccc3SC)C2)c1O (stereo not given) | -1.14% (inactive)
13 | CCCCCCCCCCCCn1ccc(=N)cc1 | 71.3% (active)
14 | CC[N+]1(C)CCCC(OC(=O)C(O)(c2ccccc2)c2ccccc2)C1 (stereo not given) | 98.6% (active)
15 | CCCC(C)n1[nH]c(=O)c2c1NC(=O)CSC2c1ccc(OC)c(OC)c1 (stereo not given) | -2% (inactive)
16 | CCOP(=O)(OCC)C(NC(=O)c1ccc(OC)cc1)C(Cl)(Cl)Cl (stereo not given) | 3.05% (inactive)
17 | Cc1nn(Cc2ccccc2Cl)c(Cl)c1C(=O)OC(C(=O)NC(N)=O)C(C)C (stereo not given) | 1.94% (inactive)
18 | CCCC[N+]1(C)C2CC(OC(=O)C(CO)c3ccccc3)CC1C1OC12 (stereo not given) | 90.4% (active)

Row | SMILES | inhibition
19 | CCOP(=O)(OCC)C(NC(=O)NC)C(N)=O (stereo not given) | 39% (active)
20 | CCOC(=O)C(O)(c1ccc(N)c(OC)c1)C(F)(F)F (stereo not given) | 1.32% (inactive)
21 | COc1cc(-n2c(=S)[nH]c3ccc(C)cc3c2=O)c(Cl)cc1Cl | 3.21% (inactive)
22 | N#Cc1ccc(Cn2cc(C(=O)c3ccco3)c3ccccc32)cc1 | 0.92% (inactive)
23 | CN(C)CCCN=Cc1c(O)n(Cc2ccco2)c(=O)[nH]c1=O | 2.03% (inactive)
24 | O=c1[nH]c2ccccc2n1C1CCN(C(c2ccnc3ccccc23)c2nnnn2Cc2ccccc2)CC1 (stereo not given) | 22.4% (inactive)
25 | N#CC1=C(N)Oc2c(c(=O)oc3ccccc23)C1c1ccccc1OC(=O)c1cccs1 (stereo not given) | 5.46% (inactive)
26 | COc1ccc(N=Cc2c(O)n(C)c(=O)[nH]c2=O)cc1 | 1.06% (inactive)
27 | CN(C)C(=O)Oc1cc(=O)n2c3c(cccc13)CCC2 | -4.4% (inactive)
28 | CC1CCCCN1Cc1cccnc1 (stereo not given) | 3.46% (inactive)
29 | CN1CCN(/N=C/c2c[nH]c3ccccc23)CC1 | -1.55% (inactive)
30 | Cc1ccc(-n2c(O)c(C=NCC3CCCO3)c(=O)[nH]c2=O)c(C)c1 (stereo not given) | -11% (inactive)
31 | CSCCC(c1nnnn1C(C)(C)C)N1CCC(n2c(=O)[nH]c3ccccc32)CC1 (stereo not given) | 5.14% (inactive)
32 | O=C(NCC(c1cccnc1)N1CCN(c2ccccc2)CC1)Oc1ccccc1 (stereo not given) | -1.68% (inactive)
33 | CCOP(=O)(OCC)C(NC(=O)c1ccc(C)cc1)C(Cl)(Cl)Cl (stereo not given) | 9.97% (inactive)
34 | COC(=O)C(O)(c1ccc(NC(=O)c2ccco2)c(OC)c1)C(F)(F)F (stereo not given) | 1.51% (inactive)
35 | CC(=O)N(C1=NCCCS1)c1ccccc1F | -8.11% (inactive)
